Source: PubChem
BAZ2B block: blocks human BAZ2B. Q9UIF8. AlphaScreen BAZ2B-H3K14Ac peptide displacement. Potency, µM (highest dose often 114 µM), actives largely listed as inhibitors. actives 4.4% (n = 360,000). AID 504333; also: nearly all actives have a fitted effect of over 60% in size
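Multi-concentration screen (max 110 uM) measuring displacement of acetylated histone H3 peptide from BAZ2B by AlphaScreen, using 50 nM protein, 50 nM peptide and 10 ug/mL streptavidin donor plus Ni-chelate acceptor beads.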
HP1b binding inh: blocks HP1-beta chromodomain binding to methylated histone tails; P83916; AlphaScreen HP1-beta / biotin-H3K9me3 peptide binding; Potency, µM (series often up to 114 µM), most hits filed as inhibitors; actives 0.56% (n = 390,000); also: nearly all actives have a fitted effect of over 70% in size
Target sequence (P83916 whole entry, looked up): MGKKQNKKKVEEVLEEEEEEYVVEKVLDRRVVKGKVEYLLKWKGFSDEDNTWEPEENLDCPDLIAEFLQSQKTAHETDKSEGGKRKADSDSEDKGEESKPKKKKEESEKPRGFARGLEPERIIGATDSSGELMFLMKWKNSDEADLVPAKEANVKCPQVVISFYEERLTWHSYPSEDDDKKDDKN
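AlphaScreen: HP1-beta (50 nM) preformed 30 min with biotin-H3(1-18)K9me3 peptide (50 nM) in PBS pH 7.4, 0.01% Tween-20. Compound added for 30 min at RT, then streptavidin donor/nickel chelate acceptor beads (10 ug/mL) for 30 min.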
Sfp PPTase inh: inhibitors of Bacillus subtilis Sfp phosphopantetheinyl transferase | Q9F4F7 | Biochemical Sfp PPTase activity, qHTS | Potency, µM, usual class: inhibitors | actives 3.5% (n = 310,000) | AID 1490;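 also: the enzyme is Sfp with the accession as filed and its product quenches rhodamine fluorescence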
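Compounds were incubated with enzyme (final 15 nM) for 15 min at room temperature before substrate addition started the reaction. Fluorescence at 525 nm excitation, 598 nm emission was recorded immediately and after 30 minutes.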
G9a block: G9a (human) methyltransferase inhibition; G9a H3K9 monomethylation, AlphaScreen, 2 h; actives 8.8% (n = 350,000); Potency, µM (titrated, usually from 102 µM), actives largely listed as inhibitors; AID 504332; also: nearly all actives have a fitted effect of over 75% in size
Target sequence (Q96KQ7 913-1193 limits assumed): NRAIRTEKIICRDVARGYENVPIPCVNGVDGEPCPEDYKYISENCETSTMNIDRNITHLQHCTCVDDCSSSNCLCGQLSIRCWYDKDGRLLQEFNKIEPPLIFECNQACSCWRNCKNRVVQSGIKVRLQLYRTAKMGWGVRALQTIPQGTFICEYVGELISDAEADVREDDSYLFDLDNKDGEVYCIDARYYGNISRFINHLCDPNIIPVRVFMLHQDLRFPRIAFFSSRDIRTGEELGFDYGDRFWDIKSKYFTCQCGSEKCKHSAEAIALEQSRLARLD
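Compounds were preincubated with 20 nM G9a for 15 min, after which biotinylated H3K9 peptide (500 nM) and SAM (20 uM) started a 2 h room-temperature reaction. Monomethylated product was quantified by antibody-based AlphaScreen chemiluminescence.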
L3MBTL1 inh: inhibitors of human L3MBTL1. Q9Y468. AlphaScreen L3MBTL1–H3K9me1 peptide binding. Potency, µM (top dose mostly 57.1 µM), hits mostly inhibitors. actives 0.66% (n = 230,000). AID 485360; also: nearly all actives have a fitted effect of over 60% in size
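AlphaScreen proximity signal between nickel-chelate acceptor and streptavidin donor beads (final 10 ug/mL) reports binding of 50 nM L3MBTL1 to 75 nM biotin-H3 K9me1 peptide; complex incubated with compounds 30 min at room temperature; cefsulodin titration as control.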
JMJD2A Tudor: blocks the human JMJD2A Tudor domain | AlphaScreen JMJD2A-Tudor / H3K4me3 peptide binding | Potency, µM (doses to about 114 µM), most hits filed as inhibitors | actives 4.4% (n = 390,000) | AID 504339 | O75164; also: nearly all actives have a fitted effect of over 50% in size
Each line names hits and unclear results; the compound was inactive in the other large screens. A selection: hits, their analogues and other compounds. The true share with any hit is near 12%. Calls follow the shape of the dose curve; as a rule, active = well fitted curve in the direction sought with a large enough effect; inconclusive = small, poorly fitted or top-dose-only effect, or another doubt; inactive = no such curve, though single readings can be large; an effect the other way counts as inactive or inconclusive.

O=C(O)CC(NS(=O)(=O)c1ccc(Br)cc1)c1ccco1 (configuration not stated)	G9a block 79µM
N#C/C(=N\Nc1ccc(S(=O)(=O)N2CCc3ccccc32)cc1)C(N)=S	BAZ2B block 32µM, HP1b binding inh 6.3µM, Sfp PPTase inh inconclusive, G9a block 16µM, JMJD2A Tudor inconclusive
Cn1c(N)c(C(=O)COC(=O)Cc2ccc(Cl)c(Cl)c2)c(=O)n(C)c1=O	JMJD2A Tudor 89.1µM (no result: BAZ2B block, Sfp PPTase inh, G9a block)
CCOC(=O)c1ccc2c(c1)nc(SCC(=O)N1CCCCC1)n2CC	none
O=C1CCN(S(=O)(=O)c2ccccc2)N1	G9a block 11µM
CSc1ccccc1NC(=O)C1CCN(S(C)(=O)=O)CC1	none
CC1CCCCN1C(=O)COC(=O)CNC(=O)c1ccc(Cl)cc1Cl (configuration not stated)	none (no result: Sfp PPTase inh)
NC(N)=N/N=C/c1ccc(OCc2ccccc2)c(OCc2ccccc2)c1	BAZ2B block 39.8µM, HP1b binding inh inconclusive, Sfp PPTase inh 56.2µM, G9a block inconclusive, JMJD2A Tudor inconclusive (no result: L3MBTL1 inh)
Cc1cc(C)n2c(Nc3ccc4c(c3)OCCO4)c(-c3ccco3)nc2n1	BAZ2B block inconclusive, G9a block 50µM (no result: HP1b binding inh, L3MBTL1 inh, JMJD2A Tudor)
O=C(Nc1cccc(S(=O)(=O)Nc2ccc(Cl)cc2)c1)c1ccc(Cl)nc1	G9a block 79µM
CN1/C(=C\C(=O)COc2ccc3c(c2)OCO3)C(C)(C)c2ccccc21	BAZ2B block 28.2µM, HP1b binding inh inconclusive, G9a block inconclusive, JMJD2A Tudor inconclusive
COc1cc(CNCCCSc2nnnn2C)cc(Br)c1OC	none (no result: Sfp PPTase inh)
COc1ccc(CN2CCN(Cc3ccccc3C(F)(F)F)CC2)c(OC)c1	BAZ2B block 28µM, HP1b binding inh 28µM, Sfp PPTase inh inconclusive, G9a block 45µM, JMJD2A Tudor 1.6µM (no result: L3MBTL1 inh)
O=C1NN(c2ccccc2)C(=O)/C1=C\c1ccccc1OCC(=O)N1CCOCC1	Sfp PPTase inh inconclusive, G9a block 45µM
COc1ccc(CCNS(=O)(=O)c2ccc(-n3cnnn3)cc2)cc1OC	G9a block inconclusive (no result: L3MBTL1 inh)
COC(=O)c1ccc(/C=C/C(=O)OCC(=O)Nc2cc(C)on2)cc1	none (no result: BAZ2B block, Sfp PPTase inh, G9a block)
CCN(C(=O)Cc1c(C(=O)O)[nH]c2ccccc12)c1cc(OC)ccc1OC	BAZ2B block inconclusive, JMJD2A Tudor inconclusive
COc1cccc(N2CC(C(=O)Nc3nnc(SCCN4CCOCC4)s3)CC2=O)c1 (configuration not stated)	G9a block 40µM (no result: L3MBTL1 inh)
O=C(NC(c1ccccc1)c1cc(Cl)c2cccnc2c1O)c1cccnc1 (configuration not stated)	none (no result: HP1b binding inh, JMJD2A Tudor)
O=[N+]([O-])c1cc([N+](=O)[O-])c(Oc2cc(Cl)ccc2Cl)cc1NC1CCCCCCC1	BAZ2B block inconclusive, G9a block 39.8µM, JMJD2A Tudor inconclusive
COc1ccc(CNC(=O)c2ccc3c(c2)NC(=O)C(C)S3)cc1 (configuration not stated)	Sfp PPTase inh 22µM, G9a block 10µM
CC(=O)Nc1ccc(S(=O)(=O)N2CCCN(S(=O)(=O)c3ccc4c(c3)OCCO4)CC2)cc1	none (no result: BAZ2B block, HP1b binding inh, Sfp PPTase inh, G9a block, L3MBTL1 inh)
NC(=O)c1ccc(N=Cc2ccc([N+](=O)[O-])s2)cc1	G9a block inconclusive, L3MBTL1 inh 13µM
O=[N+]([O-])c1ccc(O)c(/C=N/Nc2nc3ccccc3[nH]2)c1	BAZ2B block 32µM, L3MBTL1 inh inconclusive, JMJD2A Tudor inconclusive
c1ccc2c(c1)Nc1nccnc1S2	G9a block inconclusive, JMJD2A Tudor 44.7µM
COc1ccc(C2C(C(C)=O)=C(C)N=c3s/c(=C\c4ccc5c(c4)OCO5)c(=O)n32)c(OC)c1 (configuration not stated)	none (no result: BAZ2B block, Sfp PPTase inh, G9a block, L3MBTL1 inh)
O=C1c2ccccc2C(Nc2ccc(S(=O)(=O)N3CCOCC3)cc2)N1c1cccnc1 (configuration not stated)	none (no result: L3MBTL1 inh)
Cc1ccc2c(c1)C(C)(C)[C@]1(C)NC(=O)CCN21	BAZ2B block inconclusive, Sfp PPTase inh inconclusive, G9a block inconclusive
CCc1ccc(C(=O)COC(=O)CNC(=O)c2ccco2)cc1	none
COc1ccc(Br)cc1C(=O)Nc1ccc2oc(-c3cccnc3)nc2c1	none (no result: Sfp PPTase inh, L3MBTL1 inh)
Cc1cc(Nc2cccc([N+](=O)[O-])c2)c2cccc(C)c2n1	none (no result: G9a block)
CCN(CC)S(=O)(=O)c1ccc(C)c(NC(=S)N2CCN(Cc3ccc4c(c3)OCO4)CC2)c1	BAZ2B block inconclusive, G9a block inconclusive, JMJD2A Tudor inconclusive
O=C(O)CC(NC(=O)C1c2ccccc2Oc2ccccc21)c1ccc(Cl)cc1 (configuration not stated)	G9a block 11µM
O=C(NNC(=O)c1cc2cc(Br)ccc2oc1=O)c1ccc(O)cc1O	BAZ2B block 11µM, JMJD2A Tudor inconclusive (no result: L3MBTL1 inh)
COc1ccc(-c2nn(C)c3sc(C(=O)N4CCN(c5cccc(C)c5C)CC4)cc23)cc1OC	none (no result: BAZ2B block, Sfp PPTase inh, L3MBTL1 inh)
C#C[C@@]1(O)CC[C@@H]2[C@@H]3CCC4=CC(=O)CC[C@@H]4[C@H]3CC[C@]21CC	none (no result: BAZ2B block, HP1b binding inh, L3MBTL1 inh, JMJD2A Tudor)
COc1ccc(NC(=S)NCc2ccco2)c(OC)c1	none (no result: L3MBTL1 inh)
COc1ccc(CCNCc2ccccc2N2CCCC2)cc1	BAZ2B block 56µM, G9a block inconclusive, JMJD2A Tudor 20µM (no result: L3MBTL1 inh)
O=C(COC(=O)c1cccc(Br)c1)NCCC1=CCCCC1	none (no result: BAZ2B block)
CC(C)(C)c1cc[n+](-c2[nH]c(=O)sc2/C=N/NC([S-])=Nc2ccccc2)cc1	Sfp PPTase inh 35.5µM, G9a block 14.1µM
COc1ccccc1-n1c(SCC(=O)O)nc2c(sc(=S)n2-c2ccc(C)c(C)c2)c1=O	G9a block inconclusive (no result: L3MBTL1 inh)
Cn1c(=O)n(Cc2ccco2)c(=N)c2c3c(sc21)CCC3	BAZ2B block inconclusive, JMJD2A Tudor inconclusive (no result: L3MBTL1 inh)
